# In publication PMC5540273 (PLoS ONE, 2017):
# Columns and labels:
# Settings in all cases: concentration: 1 μM, replicates: in singlicate; n = 1
# PIK4CB = tested on: T1, PIK4CB
# T1 construct: gene PI4KB
# PIKFYVE = tested on: PIKFYVE
# PIM1 = tested on: PIM1
# PIM2 = tested on: PIM2
# PIM3 = tested on: PIM3
# PIP5K1A = tested on: PIP5K1A
# PIP5K1C = tested on: PIP5K1C
# PIP5K2B = tested on: PIP5K2B
# PIP5K2C = tested on: T2, PIP5K2C
# T2 construct: gene PIP4K2C
# PKAC-alpha = tested on: T3, PKAC-alpha
# T3 construct: gene PRKACA
# 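Further: KINOMEscan kinase panel screen.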
SMILES,%Inh (PIK4CB),%Inh (PIKFYVE),%Inh (PIM1),%Inh (PIM2),%Inh (PIM3),%Inh (PIP5K1A),%Inh (PIP5K1C),%Inh (PIP5K2B),%Inh (PIP5K2C),%Inh (PKAC-alpha)
CS(=O)(=O)CCNCc1nc(-c2ccc3ncnc(Nc4ccc5c(cnn5Cc5ccccc5)c4)c3c2)cs1.Cl.Cl [GW569716],59%,0%,21%,0%,0%,46%,58%,19%,41%,0%
COC(=O)c1cccc(NC(=O)NC2CCN(c3ccnc(Nc4ccc(OC)cc4)n3)C2)c1 (centres unmarked) [GSK1379746],21%,41%,0%,0%,0%,17%,10%,19%,48%,0%
CC(=O)c1cccc(NC(=O)NC2CCN(c3ccnc(Nc4ccc(F)cc4)n3)C2)c1 (centres unmarked) [GSK1379710],31%,25%,18%,0%,4%,36%,50%,8%,22%,0%
Cn1cncc1-c1cc2c(Nc3ccc(OCc4ccccc4)cc3)ncnc2cn1 [GW281179],0%,18%,0%,0%,0%,0%,23%,0%,26%,0%
COc1ccc(CSc2nnc(-c3ccc4nccn4c3)o2)cc1C(F)(F)F,0%,0%,6%,9%,0%,2%,0%,43%,0%,10%
CCc1ccc(-c2ccc3c(c2)-c2n[nH]cc2S(=O)(=O)N3C)cc1,0%,100%,0%,0%,18%,0%,45%,0%,16%,0%
Cc1cccc2c(-c3ccncn3)c(-c3ccc(F)cc3)nn12 [GW515532],0%,22%,20%,0%,0%,4%,31%,0%,0%,7%
Fc1ccc(-c2nn3cccc(F)c3c2-c2ccncc2)cc1 [GW475620],0%,28%,0%,0%,0%,0%,28%,19%,0%,11%
COc1ccc(Nc2nccc(N3CCC(NC(=O)C(C)c4ccc(Cl)cc4)C3)n2)cc1 (centres unmarked) [GSK1379735],0%,0%,0%,0%,35%,8%,52%,18%,25%,0%
COc1ccc(CSc2nnc(-c3ccc4ncsc4c3)o2)cc1C(F)(F)F,0%,0%,1%,0%,10%,0%,11%,17%,11%,0%
Fc1ccc(-c2nc[nH]c2-c2ccncc2)cc1 [SB-217360],0%,32%,19%,0%,11%,19%,0%,0%,2%,25%
CCn1c(-c2c(N)noc2C)nc2cnccc21 [SB-737856],0%,0%,0%,0%,0%,0%,0%,19%,6%,0%
O=c1cc(N2CCOCC2)nc2n(Cc3ccccc3F)ccn12 [GSK2297428],0%,0%,0%,0%,0%,6%,31%,19%,0%,0%
Cc1ccc(NC(=O)Nc2ccc(Cl)c(C(F)(F)F)c2)cc1-c1ccc(C(=O)Nc2ccncc2)cc1 [GSK1398470],0%,0%,23%,1%,21%,0%,23%,0%,8%,15%
Cn1cncc1C(=O)NC1CCN(c2ccnc(Nc3ccc(F)cc3)n2)C1 (centres unmarked) [GSK1379717],26%,0%,15%,0%,0%,0%,32%,0%,20%,0%
CC(=O)c1c(C)c2cnc(Nc3ccc(N4CCNCC4)cn3)nc2n(C2CCCC2)c1=O,0%,39%,0%,0%,0%,0%,0%,0%,14%,0%
CC[C@@H]1CO[C@H](C(=O)Nc2ccccc2)CN1c1cc(-c2ccc3c(N)n[nH]c3c2)nc(NC)n1 [GSK2376236],33%,0%,14%,0%,3%,0%,39%,3%,3%,74%
